Experimental data: the supplement of paper PMC12494721
Counter-ions that a name gives are not always drawn.

Experiments:
Details in all cases: incubation time: 27 h, anaerobic, 37 °C;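 for the amine columns active = adjusted P below 0.05 in both replicates with a change the same way and a mean fold change under 0.8 or over 1.25; inactive = the rest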
[1] = test system: Clostridium sporogenes DSM 1664; experiment: growth (OD595) fold change vs plate DMSO controls (fold change (ratio)); higher = more growth
Summary of the method: (§1)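 The measure reported is growth, taken as fold change against the median of DMSO controls on the same plate. Anaerobic mGAM cultures in 96-well plates (27 h, 37 °C) were read at 595 nm, blank-subtracted, corrected for compound background using 20 µM compound solutions in water, and multiplied by a calibration factor of 5 to give OD. Any fold change above 1.5 became NA, and 2 biological replicates were averaged.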

Escherichia coli IAI1 [2] = experiment: as above
Summary of the method: as §1

[3] = test system: Klebsiella aerogenes DSM 30053; experiment: as above
Summary of the method: as §1

[4] = test system: Ruminococcus gnavus DSM 108212; experiment: as above
Summary of the method: as §1

[5] = test system: Klebsiella aerogenes DSM 30053; experiment: fold change of Histamine concentration vs plate DMSO controls (fold change (ratio)); higher = more amine produced, active = hit call of the paper (significant change in both replicates, either direction)
Summary of the method: (§2)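 In 80 µL wells, cultures of four gut bacterial strains in mGAM started at OD 0.1 before a 1:1 dilution and grew anaerobically at 37 °C for 27 h. Compounds were added to 20 µM final, except sweeteners at 50 µM final. After extraction of whole cultures with cold acetonitrile/methanol plus 0.1% formic acid and centrifugation, amines were measured by LC–triple-quadrupole MS in dynamic MRM mode against external calibration curves, with within-batch drift correction. Values give fold change over DMSO controls on the same plate, averaged across 2 biological replicates.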

[6] = test system: Clostridium sporogenes DSM 1664; experiment: fold change of Tryptamine concentration vs plate DMSO controls (fold change (ratio)); higher = more amine produced, active = hit call of the paper (significant change in both replicates, either direction)
Summary of the method: as §2

[7] = test system: Ruminococcus gnavus DSM 108212; experiment: as above
Summary of the method: as §2

Escherichia coli IAI1 [8] = experiment: fold change of Putrescine concentration vs plate DMSO controls (fold change (ratio)); higher = more amine produced, active = hit call of the paper (significant change in both replicates, either direction)
Summary of the method: as §2

[9] = test system: Klebsiella aerogenes DSM 30053; experiment: as above
Summary of the method: as §2

Escherichia coli IAI1 [10] = experiment: fold change of Cadaverine concentration vs plate DMSO controls (fold change (ratio)); higher = more amine produced, active = hit call of the paper (significant change in both replicates, either direction)
Summary of the method: as §2

[11] = test system: Klebsiella aerogenes DSM 30053; experiment: as above
Summary of the method: as §2

[12] = test system: Ruminococcus gnavus DSM 108212; experiment: fold change of 2-Phenylethylamine concentration vs plate DMSO controls (fold change (ratio)); higher = more amine produced, active = hit call of the paper (significant change in both replicates, either direction)
Summary of the method: as §2

SMILES | growth [1] | growth (Escherichia coli IAI1 [2]) | growth [3] | growth [4] | fold change of Histamine concentration [5] | fold change of Tryptamine concentration [6] | fold change of Tryptamine concentration [7] | fold change of Putrescine concentration (Escherichia coli IAI1 [8]) | fold change of Putrescine concentration [9] | fold change of Cadaverine concentration (Escherichia coli IAI1 [10]) | fold change of Cadaverine concentration [11] | fold change of 2-Phenylethylamine concentration [12]
CN[C@@H]1[C@H](O[C@H]2[C@H](O[C@H]3[C@H](O)[C@@H](O)[C@H](N=C(N)N)[C@@H](O)[C@@H]3N=C(N)N)O[C@@H](C)[C@]2(O)C=O)O[C@@H](CO)[C@H](O)[C@H]1O [Streptomycin sulfate] (20 µM) | 0.95 | 0.989 | 0.957 | 1.15 | 0.988 (inactive) | 1.12 (inactive) | 1.02 (inactive) | 0.983 (inactive) | 1 (inactive) | 1.03 (inactive) | 0.977 (inactive) | 0.994 (inactive)
N[C@@H]1CCCCN(c2c(F)cc3c(=O)c(C(=O)O)cn(C4CC4)c3c2Cl)C1 [Besifloxacin hydrochloride] (20 µM) | 0.0111 | 0.0312 | 0.191 | 0.266 | 0.189 (active) | 0.0464 (active) | 0.149 (active) | 0.814 (inactive) | 1.08 (inactive) | 0.267 (active) | 0.988 (inactive) | 0.166 (active)
C[C@@H](c1ncncc1F)[C@](O)(Cn1cncn1)c1ccc(F)cc1F [Voriconazole] (20 µM) | 0.883 | 0.997 | 1.02 | 0.932 | 0.988 (inactive) | 1.07 (inactive) | 1.01 (inactive) | 1.02 (inactive) | 0.999 (inactive) | 0.988 (inactive) | 1 (inactive) | 0.991 (inactive)
CCC1(c2ccccc2)C(=O)NCNC1=O [Primidone] (20 µM) | 0.938 | 0.953 | 0.991 | 1.01 | 1.09 (inactive) | 0.973 (inactive) | 1.02 (inactive) | 0.982 (inactive) | 1.03 (inactive) | 0.999 (inactive) | 0.981 (inactive) | 1.03 (inactive)
CC(C)NCC(O)c1ccc(O)c(O)c1 (single isomer, unassigned; (+)) [(+) Isoproterenol-(+)-bitartrate salt] (20 µM) | 1.02 | 1.06 | 0.995 | 1.06 | 1.03 (inactive) | 1.01 (inactive) | 0.989 (inactive) | 0.979 (inactive) | 0.997 (inactive) | 0.976 (inactive) | 0.974 (inactive) | 0.984 (inactive)
CN(Cc1cc(Br)cc(Br)c1N)C1CCCCC1 [Bromhexine hydrochloride] (20 µM) | 0.942 | 0.985 | 0.971 | 0.937 | 1.06 (inactive) | 1.05 (inactive) | 1 (inactive) | 1 (inactive) | 1.03 (inactive) | 1.06 (inactive) | 0.991 (inactive) | 1.07 (inactive)
CCOc1ccc(NC(N)=O)cc1 [(4-Ethoxyphenyl)urea] (50 µM) | 1.13 | 0.949 | 0.994 | 1.09 | 0.964 (inactive) | 0.979 (inactive) | 0.999 (inactive) | 0.971 (inactive) | 0.986 (inactive) | 1.11 (inactive) | 1.01 (inactive) | 0.947 (inactive)
CN(C)[C@@H]1C(=O)C(C(N)=O)=C(O)[C@@]2(O)C(=O)C3=C(O)c4c(O)ccc(Cl)c4[C@@H](O)[C@H]3C[C@@H]12 [Demeclocycline hydrochloride] (20 µM) | 0 | 0.0384 | 0.0385 | 0.802 | 0.107 (active) | 0.0455 (active) | 0.319 (active) | 0.239 (active) | 0.472 (active) | 0.225 (active) | 0.547 (active) | 0.364 (active)
COc1cc(N)cn[n+]1-c1ccccc1 [Amezinium metilsulfate] (20 µM) | 1.05 | 1.04 | 1.08 | 1.07 | 0.987 (inactive) | 1.05 (inactive) | 1.06 (inactive) | 0.969 (inactive) | 0.98 (inactive) | 1.02 (inactive) | 0.995 (inactive) | 1.11 (inactive)
CCOC(=O)O[C@]1(C(=O)OCCl)CC[C@H]2[C@@H]3CCC4=CC(=O)C=C[C@]4(C)[C@H]3[C@@H](O)C[C@@]21C [Loteprednol etabonate] (20 µM) | 1.29 | 1.26 | 1.08 | 1.08 | 0.899 (inactive) | 1.03 (inactive) | 1.01 (inactive) | 1.25 (inactive) | 1 (inactive) | 0.955 (inactive) | 1.01 (inactive) | 1.02 (inactive)
O=P(O)(O)C(O)(Cc1cccnc1)P(=O)(O)O [Risedronic acid monohydrate] (20 µM) | 1.08 | 1.12 | 1 | 0.913 | 1.05 (inactive) | 1.04 (inactive) | 1.04 (inactive) | 1.2 (inactive) | 1.02 (inactive) | 0.97 (inactive) | 1.01 (inactive) | 1.07 (inactive)
OC[C@H]1O[C@@H](c2ccc(Cl)c(Cc3ccc(O[C@H]4CCOC4)cc3)c2)[C@H](O)[C@@H](O)[C@@H]1O [Empagliflozin] (20 µM) | 1.04 | 1 | 1 | 0.989 | 0.998 (inactive) | 1.05 (inactive) | 0.872 (inactive) | 1.02 (inactive) | 0.986 (inactive) | 1.02 (inactive) | 0.974 (inactive) | 0.83 (inactive)
